Measurements as given in PubChem BioAssay (EPA / NIEHS).
The source made the active and inactive calls. Rule for the calls: active = hit-call score of the fitted dose curve at least 0.9, where 1 is the maximum; inactive = score below 0.9.

Experiments:
[1] = read-out: Thrombomodulin, THBD (gene 7056); assay: BSK_CASM3C_Thrombomodulin: BioMAP Diversity Plus: CASM3C Assay for Thrombomodulin Biomarker Activity (AID 2283051); conditions: primary human coronary artery smooth muscle cells; actives raise or lower the signal;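 note: thrombomodulin protein level measured by ELISA 24 h after dosing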
[2] = read-out: Tissue Factor, F3 (gene 2152); assay: BSK_CASM3C_TissueFactor: BioMAP Diversity Plus: CASM3C Assay for Tissue Factor Biomarker Activity (AID 2283052); conditions: primary human coronary artery smooth muscle cells; actives raise or lower the signal;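 note: cell surface tissue factor protein level read by ELISA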
[3] = read-out: Urokinase-type plasminogen activator receptor (uPAR), PLAUR (gene 5329); assay: BSK_CASM3C_uPAR: BioMAP Diversity Plus: CASM3C Assay for Urokinase-type plasminogen activator receptor (uPAR) Biomarker Activity (AID 2283054); conditions: primary human coronary artery smooth muscle cells; actives raise or lower the signal;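 note: cell-surface uPAR protein level quantified by ELISA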
[4] = read-out: Vascular cell adhesion molecule 1 (VCAM1), VCAM1 (gene 7412); assay: BSK_CASM3C_VCAM1: BioMAP Diversity Plus: CASM3C Assay for Vascular cell adhesion molecule 1 (VCAM1) Biomarker Activity (AID 2283055); conditions: primary human coronary artery smooth muscle cells; actives raise or lower the signal;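 note: VCAM-1 protein level quantified by ELISA on the cells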
[5] = read-out: Collagen III, COL3A1 (gene 1281); assay: BSK_hDFCGF_CollagenIII: BioMAP Diversity Plus: hDFCGF Assay for Collagen III Biomarker Activity (AID 2283056); conditions: primary human foreskin fibroblasts; actives raise or lower the signal
Outline: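 Human foreskin primary fibroblasts were exposed to test chemicals for 24 h, after which collagen III was quantified by ELISA. Activity was fitted bidirectionally against DMSO as negative control and baseline.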

[6] = read-out: Epidermal growth factor receptor (EGFR), EGFR (gene 1956); assay: BSK_hDFCGF_EGFR: BioMAP Diversity Plus: hDFCGF Assay for Epidermal growth factor receptor (EGFR) Biomarker Activity (AID 2283057); conditions: primary human foreskin fibroblasts; actives raise or lower the signal
Outline: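 hDFCGF system, primary human foreskin fibroblasts; compound 24 h; EGFR measured by ELISA; DMSO = negative control/baseline; bidirectional fitting.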

[7] = read-out: Interleukin-8 (IL8), CXCL8 (gene 3576); assay: BSK_hDFCGF_IL8: BioMAP Diversity Plus: hDFCGF Assay for Interleukin-8 (IL8) Biomarker Activity (AID 2283058); conditions: primary human foreskin fibroblasts; actives raise or lower the signal
Outline: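 hDFCGF human dermal fibroblasts; 24 h chemical exposure; IL-8 by ELISA; bidirectional curve fit vs DMSO baseline; gain or loss of signal scored.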

[8] = BSK_hDFCGF_Proliferation: Cell Proliferation Assessment in the BioMAP Diversity Plus: hDFCGF Assay (AID 2283059); conditions: primary human foreskin fibroblasts;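 note: curves fitted for both rise and fall of signal versus DMSO baseline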
Outline: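 This proliferation readout used SRB total-protein staining of human foreskin fibroblasts […], normalized to DMSO with bidirectional curve fitting.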

[9] = read-out: Macrophage colony-stimulating factor (MCSF), CSF1 (gene 1435); assay: BSK_hDFCGF_MCSF: BioMAP Diversity Plus: hDFCGF Assay for Macrophage colony-stimulating factor (MCSF) Biomarker Activity (AID 2283060); conditions: primary human foreskin fibroblasts; actives raise or lower the signal
Outline: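 Human foreskin primary fibroblasts were treated with test chemical for 24 h, and M-CSF was then measured by ELISA. Data were fitted bidirectionally against DMSO as the negative control and activity baseline.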

[10] = BSK_hDFCGF_SRB: Viability Assessment in the BioMAP Diversity Plus: hDFCGF Assay (AID 2283061); conditions: primary human foreskin fibroblasts;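 note: cells exposed to compound for 24 h before the read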
Outline: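 Human foreskin primary fibroblasts were treated with compound and assessed 24 h after dosing. Total protein was measured by sulforhodamine B staining (0.1% SRB after 10% TCA fixation, 560 nm read) as a cytotoxicity marker, with bidirectional fitting against DMSO baseline.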

[11] = read-out: TIMP metallopeptidase inhibitor 1 (TIMP1), TIMP1 (gene 7076); assay: BSK_hDFCGF_TIMP1: BioMAP Diversity Plus: hDFCGF Assay for TIMP metallopeptidase inhibitor 1 (TIMP1) Biomarker Activity (AID 2283062); conditions: primary human foreskin fibroblasts; actives raise or lower the signal
Outline: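 Primary human foreskin fibroblasts in the hDFCGF system were dosed with compound for 24 h, then TIMP-1 was measured by ELISA. Activity was fitted bidirectionally relative to DMSO control; parallel SRB staining assessed cytotoxicity.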

[12] = read-out: Monokine induced gamma interferon (MIG), CXCL9 (gene 4283); assay: BSK_hDFCGF_MIG: BioMAP Diversity Plus: hDFCGF Assay for Monokine induced gamma interferon (MIG) Biomarker Activity (AID 2283063); conditions: primary human foreskin fibroblasts; actives raise or lower the signal
Outline: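 ELISA read-out of MIG from primary human dermal fibroblasts 24 h post-dosing. Gain or loss of signal fitted bidirectionally, DMSO as baseline.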

[13] = read-out: Matrix Metallopeptidase 1 (MMP1), MMP1 (gene 4312); assay: BSK_hDFCGF_MMP1: BioMAP Diversity Plus: hDFCGF Assay for Matrix Metallopeptidase 1 (MMP1) Biomarker Activity (AID 2283064); conditions: primary human foreskin fibroblasts; actives raise or lower the signal
Outline: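 hDFCGF primary fibroblasts (human foreskin); chemical added; 24 h; MMP1 by ELISA; bidirectional fit vs DMSO.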

[14] = read-out: Plasminogen activator inhibitor-1 (PAI1), SERPINE1 (gene 5054); assay: BSK_hDFCGF_PAI1: BioMAP Diversity Plus: hDFCGF Assay for Plasminogen activator inhibitor-1 (PAI1) Biomarker Activity (AID 2283066); conditions: primary human foreskin fibroblasts; actives raise or lower the signal
Outline: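 Primary dermal fibroblasts (human foreskin), hDFCGF system; compound 24 h; PAI-1 by ELISA; bidirectional fit vs DMSO control.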

[15] = read-out: Intercellular Adhesion Molecule 1 (ICAM1), ICAM1 (gene 3383); assay: BSK_KF3CT_ICAM1: BioMAP Diversity Plus: KF3CT Assay for Intercellular Adhesion Molecule 1 (ICAM1) Biomarker Activity (AID 2283067); conditions: primary human keratinocytes with fibroblasts; actives raise or lower the signal
Outline: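 Human keratinocyte plus foreskin fibroblast primary co-culture was exposed to chemical for 24 h. ICAM-1 was then quantified by ELISA, and the data were fit bidirectionally against DMSO as the negative control and baseline.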

[16] = BSK_KF3CT_SRB: Viability Assessment in the BioMAP Diversity Plus: KF3CT Assay (AID 2283069); conditions: primary human keratinocytes with fibroblasts;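 note: fitted for both signal gain and loss against DMSO baseline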
Outline: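 Keratinocytes co-cultured with foreskin fibroblasts (human primary); chemical added, 24 h; fix 10% TCA, stain 0.1% SRB, A560. Bidirectional fit vs DMSO.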

[17] = read-out: Interleukin-1 alpha (IL1a), IL1A (gene 3552); assay: BSK_KF3CT_IL1a: BioMAP Diversity Plus: KF3CT Assay for Interleukin-1 alpha (IL1a) Biomarker Activity (AID 2283070); conditions: primary human keratinocytes with fibroblasts; actives raise or lower the signal
Outline: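 Chemicals were dosed onto co-cultured human keratinocytes and foreskin fibroblasts, IL-1a was quantified by ELISA at 24 h, and activity was fitted in both directions relative to DMSO controls.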

[18] = read-out: Interferon-gamma inducible Protein 10 (IP10), CXCL10 (gene 3627); assay: BSK_KF3CT_IP10: BioMAP Diversity Plus: KF3CT Assay for Interferon-gamma inducible Protein 10 (IP10) Biomarker Activity (AID 2283068); conditions: primary human keratinocytes with fibroblasts; actives raise or lower the signal
Outline: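 Signal is secreted/surface IP-10 by ELISA in a human primary skin co-culture of keratinocytes and foreskin fibroblasts, taken 24 h post-dosing; DMSO served as negative control.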

[19] = read-out: Vascular cell adhesion molecule 1 (VCAM1), VCAM1 (gene 7412); assay: BSK_hDFCGF_VCAM1: BioMAP Diversity Plus: hDFCGF Assay for Vascular cell adhesion molecule 1 (VCAM1) Biomarker Activity (AID 2283065); conditions: primary human foreskin fibroblasts; actives raise or lower the signal
Outline: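 Primary human foreskin fibroblasts (hDFCGF system) were dosed with chemical and VCAM-1 was measured by ELISA 24 h later. Bidirectional curve fitting used DMSO as negative control and activity baseline.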

Measured: AC50

CC(C)Oc1cc(-n2nc(C(C)(C)C)oc2=O)c(Cl)cc1Cl
active: [1] 25.7 µM | [8] 29.5 µM | [9] 15.2 µM | [10] 28.6 µM | [13] 5.65 µM | [14] 24.4 µM | [17] 13.9 µM
not listed: [18] | [19]
inactive: all other assays above

CCCCNC(=O)n1c(NC(=O)OC)nc2ccccc21
active: [1] 17.4 µM | [8] 15 µM | [13] 11.3 µM | [17] 20 µM
not listed: [19]
inactive: all other assays above

CCOc1cc(Oc2ccc(C(F)(F)F)cc2Cl)ccc1[N+](=O)[O-]
active: [5] 12.9 µM | [6] 14.2 µM | [8] 10.6 µM | [9] 6.77 µM | [13] 2.89 µM | [14] 5.49 µM | [17] 6.07 µM
not listed: [18] | [19]
inactive: all other assays above

COC(=O)N(OC)c1ccccc1COc1ccn(-c2ccc(Cl)cc2)n1
inactive: [2] | [3] | [6] | [11] | [12] | [15] | [16]
active: [1] 31.2 µM | [4] 11.7 µM | [5] 0.8 µM | [7] 5.63 µM | [8] 1.84 µM | [9] 20 µM | [10] 13.4 µM | [13] 4.62 µM | [14] 2.46 µM | [18] 6.72 µM | [17] 3.97 µM

CCON=C(CC)C1=C(O)CC(c2c(C)cc(C)cc2C)CC1=O (stereo unspecified)
not listed: [19]
inactive: all other assays above

N#CC(CCc1ccc(Cl)cc1)(Cn1cncn1)c1ccccc1 (stereo unspecified)
active: [8] 1.78 µM
not listed: [18]
inactive: all other assays above
